# Experimental data reported in PubChem BioAssay (EPA / NIEHS).
# Results filed as inconclusive are left out. Activity calls are given as the source filed them. How the source made its calls: active means hit-call score of the fitted dose curve at least 0.9, where 1 is the maximum; inconclusive means response in the unintended direction; inactive means score below 0.9.
# Columns and labels:
# [1] = biological target: human Elastase, ELANE (gene 1991) (UniProt P08246); assay: NVS_ENZ_hElastase: NovaScreen (NVS) Enzymatic Assay for human Elastase (AID 2283153)
# In short: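 Cell-free elastase from human neutrophils, 1.5 h after dosing, activity read by absorbance. Primary screen in duplicate at 25 uM; hits (e.g., 30% inhibition) rerun in singleton concentration-response up to 50 uM, fitted versus DMSO.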
# [2] = biological target: human Ephrin type-A Receptor 2 (EphA2), EPHA2 (gene 1969) (UniProt P29317); assay: NVS_ENZ_hEphA2: NovaScreen (NVS) Enzymatic Assay for human Ephrin type-A Receptor 2 (EphA2) (AID 2283155)
# In short: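 Cell-free recombinant EphA2 kinase with specific substrate, 1 h, fluorescence with electrophoretic mobility-shift separation of substrate and product. Primary screen at 25 uM in duplicate; hits retested in singleton concentration-response up to 50 uM, referenced to DMSO.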
# [3] = biological target: human Dual Specificity Protein Phosphatase 3 (DUSP3), DUSP3 (gene 1845) (UniProt P51452); assay: NVS_ENZ_hDUSP3: NovaScreen (NVS) Enzymatic Assay for human Dual Specificity Protein Phosphatase 3 (DUSP3) (AID 2283152);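 further: phosphatase activity of recombinant human DUSP3 on a fluorogenic substrate without cells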
# In short: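 Cell-free assay with recombinant human DUSP3 and fluorogenic substrate, read by fluorescence intensity. Primary screen ran duplicate at 25 uM; actives followed up in concentration series; loss of signal versus DMSO scored.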
# [4] = biological target: human Ephrin type-A Receptor 1 (EphA1), EPHA1 (gene 2041) (UniProt P21709); assay: NVS_ENZ_hEphA1: NovaScreen (NVS) Enzymatic Assay for human Ephrin type-A Receptor 1 (EphA1) (AID 2283158);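 further: activity is signal loss versus DMSO meaning EphA1 kinase inhibition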
# In short: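 Cell-free kinase activity with recombinant protein, 1 hour after dosing; product separated by electrophoretic mobility shift, fluorescence read. Primary screen at 25 uM in duplicate; hits run as concentration-response up to 50 uM, relative to DMSO.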
# [5] = biological target: human Colony Stimulating Factor 1 Receptor (CSF1R), CSF1R (gene 1436) (UniProt P07333); assay: NVS_ENZ_hCSF1R: NovaScreen (NVS) Enzymatic Assay for human Colony Stimulating Factor 1 Receptor (CSF1R) (AID 2283150)
# In short: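 Cell-free recombinant human CSF1R kinase with fluorescent substrate, product separated by electrophoretic mobility shift; read 1 h after dosing. Primary screen at 25 uM in duplicate, actives then in concentration-response up to 50 uM, relative to DMSO.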
# [6] = biological target: human Janus Kinase 2 (Jak2), JAK2 (gene 3717) (UniProt O60674); assay: NVS_ENZ_hJak2: NovaScreen (NVS) Enzymatic Assay for human Janus Kinase 2 (Jak2) (AID 2283169)
# In short: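 Cell-free recombinant human JAK2 enzyme activity assay, fluorescence/electrophoretic mobility shift read 1 h after dosing. Screened in duplicate at 25 uM, then concentration-response up to 50 uM; activity as signal loss relative to DMSO.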
# [7] = biological target: Mitogen-activated protein kinase 3 (Homo sapiens) (UniProt P27361); assay: NVS_ENZ_hMAPK3: NovaScreen (NVS) Enzymatic Assay for human Mitogen-Activated Protein Kinase 3 (MAPK 3) (AID 2283177)
# In short: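 Cell-free enzymatic assay with recombinant protein and specific substrate; fluorescence and electrophoretic mobility shift read-out 1 h after dosing. Primary screen duplicate at 25 uM; actives then run in concentration-response up to 50 uM, loss of signal versus DMSO.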
# [8] = biological target: human Esterase Plasma (ES), BCHE (gene 590) (UniProt P06276); assay: NVS_ENZ_hES: NovaScreen (NVS) Enzymatic Assay for human Esterase Plasma (ES) (AID 2283157)
# In short: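 Cell-free enzyme assay using esterase extracted from human plasma; colorimetric absorbance read 0.25 hour after dosing. Single-concentration duplicate screen at 25 uM, then concentration-response up to 50 uM; loss of signal scored against DMSO baseline.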
# [9] = biological target: Histone deacetylase 3 (Homo sapiens) (UniProt O15379); assay: NVS_ENZ_hHDAC3: NovaScreen (NVS) Enzymatic Assay for human Histone Deacetylase 3 (HDAC3) (AID 2283163)
# In short: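 Recombinant human HDAC3 with fluorescent substrate, 1 h after dosing; product separated from substrate by electrophoretic mobility shift and read by fluorescence. Primary screen at 25 uM in duplicate; actives (e.g. ≥30% inhibition) retested in concentration-response up to 50 uM.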
# [10] = biological target: human MAP Kinase-Activated Protein Kinase 2 (MAPKAPK2), MAPKAPK2 (gene 9261) (UniProt P49137); assay: NVS_ENZ_hMAPKAPK2: NovaScreen (NVS) Enzymatic Assay for human MAP Kinase-Activated Protein Kinase 2 (MAPKAPK2) (AID 2283178)
# In short: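 Cell-free recombinant human MAPKAPK2 activity measured by fluorescence with electrophoretic mobility shift separation of substrate and product, 1 hr after dosing. Loss of signal versus DMSO; primary screen at 25 uM, concentration-response up to 50 uM.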
# [11] = biological target: Glycogen synthase kinase-3 beta (Homo sapiens) (UniProt P49841); assay: NVS_ENZ_hGSK3b: NovaScreen (NVS) Enzymatic Assay for human Glycogen Synthase Kinase-3 beta (GSK3b) (AID 2283165)
# In short: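 Recombinant enzyme with specific fluorescent substrate, 1 h, product separated by electrophoretic mobility shift. Primary duplicate screen at 25 uM; actives (e.g. 30% inhibition) followed in singleton concentration-response to 50 uM. Signal loss fitted versus DMSO.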
# [12] = biological target: human Epidermal Growth Factor Receptor (EGFR), EGFR (gene 1956) (UniProt P00533); assay: NVS_ENZ_hEGFR: NovaScreen (NVS) Enzymatic Assay for human Epidermal Growth Factor Receptor (EGFR) (AID 2283151)
# In short: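 Cell-free kinase assay, fluorescence plus electrophoretic mobility shift separating substrate and product, read 1 hour after dosing; loss of signal vs DMSO. Duplicate screen at 25 uM, then concentration-response to 50 uM.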
# [13] = biological target: human Fibroblast Growth Factor Receptor 1 (FGFR1), FGFR1 (gene 2260) (UniProt P11362); assay: NVS_ENZ_hFGFR1: NovaScreen (NVS) Enzymatic Assay for human Fibroblast Growth Factor Receptor 1 (FGFR1) (AID 2283159);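 on AC50: hits lower the signal so potencies describe inhibitors of the kinase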
# In short: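 Cell-free recombinant kinase with fluorescent substrate, product separated by electrophoretic mobility shift; read 1 hour after dosing, loss of signal relative to DMSO. Initial screen in duplicate at 25 uM, actives followed in concentration series.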
# [14] = biological target: human FYN Proto-Oncogene, Src family Tyrosine Kinase (Fyn), FYN (gene 2534) (UniProt P06241); assay: NVS_ENZ_hFyn: NovaScreen (NVS) Enzymatic Assay for human FYN Proto-Oncogene, Src family Tyrosine Kinase (Fyn) (AID 2283161)
# In short: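 Recombinant enzyme with fluorescent substrate, product separated by electrophoretic mobility shift; read 1 h after dosing. Duplicate 25 uM single-point screen, actives retested in concentration series; loss of signal vs DMSO.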
# [15] = biological target: human Insulin Receptor (InsR), INSR (gene 3643) (UniProt P06213); assay: NVS_ENZ_hInsR: NovaScreen (NVS) Enzymatic Assay for human Insulin Receptor (InsR) (AID 2283168)
# In short: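 Fluorescent substrate phosphorylation by recombinant kinase, product resolved by electrophoretic mobility shift, read 1 h after dosing. Screened in duplicate at 25 uM; hits (e.g., 30% inhibition) run in concentration-response to 50 uM; DMSO as baseline.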
# [16] = biological target: Protein deacetylase HDAC6 (Homo sapiens) (UniProt Q9UBN7); assay: NVS_ENZ_hHDAC6: NovaScreen (NVS) Enzymatic Assay for human Histone Deacetylase 6 (HDAC6) (AID 2283164)
# In short: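 Recombinant human HDAC6 with fluorescent substrate, 1 h; product separated from substrate by electrophoretic mobility shift. Primary screen in duplicate at 25 uM; actives retested singly in concentration-response up to 50 uM, fitted relative to DMSO.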
# [17] = biological target: human LYN Proto-Oncogene, Src family Tyrosine Kinase (LynA), LYN (gene 4067) (UniProt P07948); assay: NVS_ENZ_hLynA: NovaScreen (NVS) Enzymatic Assay for human LYN Proto-Oncogene, Src family Tyrosine Kinase (LynA) (AID 2283173)
# In short: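 Recombinant kinase with fluorescent substrate; product separated from substrate by electrophoretic mobility shift and read 1 h after dosing. Duplicate screen at 25 uM, then concentration-response up to 50 uM; activity scored as signal loss against DMSO.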
# Chain of human Esterase Plasma (ES), BCHE (gene 590) (P06276 whole entry, looked up): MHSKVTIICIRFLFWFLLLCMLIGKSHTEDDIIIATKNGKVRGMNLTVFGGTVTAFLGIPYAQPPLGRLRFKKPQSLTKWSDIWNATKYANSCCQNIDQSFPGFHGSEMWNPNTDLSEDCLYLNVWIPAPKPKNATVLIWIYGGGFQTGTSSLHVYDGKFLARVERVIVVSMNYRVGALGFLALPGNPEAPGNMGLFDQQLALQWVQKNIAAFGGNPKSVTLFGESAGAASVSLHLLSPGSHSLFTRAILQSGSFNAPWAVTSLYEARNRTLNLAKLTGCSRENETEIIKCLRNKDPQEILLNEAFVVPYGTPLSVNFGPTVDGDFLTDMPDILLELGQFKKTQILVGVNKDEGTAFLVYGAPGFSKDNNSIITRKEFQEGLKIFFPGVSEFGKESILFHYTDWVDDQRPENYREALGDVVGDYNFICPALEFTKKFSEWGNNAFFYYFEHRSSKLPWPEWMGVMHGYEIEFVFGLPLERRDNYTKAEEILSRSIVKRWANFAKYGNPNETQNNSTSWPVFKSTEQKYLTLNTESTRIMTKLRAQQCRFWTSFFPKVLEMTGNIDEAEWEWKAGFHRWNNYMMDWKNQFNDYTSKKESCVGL
# Chain of human Fibroblast Growth Factor Receptor 1 (FGFR1), FGFR1 (gene 2260) (P11362 whole entry, looked up): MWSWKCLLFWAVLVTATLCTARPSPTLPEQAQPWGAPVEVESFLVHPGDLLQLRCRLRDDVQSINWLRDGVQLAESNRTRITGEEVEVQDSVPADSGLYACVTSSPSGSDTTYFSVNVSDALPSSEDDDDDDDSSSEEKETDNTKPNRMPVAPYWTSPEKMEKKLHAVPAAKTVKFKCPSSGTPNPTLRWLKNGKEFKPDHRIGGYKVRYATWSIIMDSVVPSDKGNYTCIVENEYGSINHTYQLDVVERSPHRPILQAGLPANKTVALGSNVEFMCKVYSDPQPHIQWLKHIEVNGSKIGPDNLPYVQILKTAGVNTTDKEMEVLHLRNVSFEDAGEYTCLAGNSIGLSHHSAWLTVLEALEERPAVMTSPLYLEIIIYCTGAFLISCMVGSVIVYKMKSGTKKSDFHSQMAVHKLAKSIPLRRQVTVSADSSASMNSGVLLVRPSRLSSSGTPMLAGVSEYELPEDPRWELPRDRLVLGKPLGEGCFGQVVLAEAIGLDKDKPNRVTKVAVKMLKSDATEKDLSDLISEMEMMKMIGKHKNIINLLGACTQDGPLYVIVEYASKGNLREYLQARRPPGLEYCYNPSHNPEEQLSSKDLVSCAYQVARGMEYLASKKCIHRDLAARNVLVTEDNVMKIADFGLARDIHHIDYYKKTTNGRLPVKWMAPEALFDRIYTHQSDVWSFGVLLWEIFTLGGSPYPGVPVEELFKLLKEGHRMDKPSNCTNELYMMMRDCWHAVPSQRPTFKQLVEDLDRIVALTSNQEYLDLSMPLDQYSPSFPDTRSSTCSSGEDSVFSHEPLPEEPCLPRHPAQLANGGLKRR
# Chain of human Elastase, ELANE (gene 1991) (P08246 whole entry, looked up): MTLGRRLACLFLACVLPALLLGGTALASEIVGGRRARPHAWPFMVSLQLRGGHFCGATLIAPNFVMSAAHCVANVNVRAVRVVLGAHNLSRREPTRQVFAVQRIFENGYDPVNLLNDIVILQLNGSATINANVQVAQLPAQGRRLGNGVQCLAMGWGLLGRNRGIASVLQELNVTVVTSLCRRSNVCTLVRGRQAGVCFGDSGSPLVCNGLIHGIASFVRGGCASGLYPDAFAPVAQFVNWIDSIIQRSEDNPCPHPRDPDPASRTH
# Chain of human Ephrin type-A Receptor 1 (EphA1), EPHA1 (gene 2041) (P21709 whole entry, looked up): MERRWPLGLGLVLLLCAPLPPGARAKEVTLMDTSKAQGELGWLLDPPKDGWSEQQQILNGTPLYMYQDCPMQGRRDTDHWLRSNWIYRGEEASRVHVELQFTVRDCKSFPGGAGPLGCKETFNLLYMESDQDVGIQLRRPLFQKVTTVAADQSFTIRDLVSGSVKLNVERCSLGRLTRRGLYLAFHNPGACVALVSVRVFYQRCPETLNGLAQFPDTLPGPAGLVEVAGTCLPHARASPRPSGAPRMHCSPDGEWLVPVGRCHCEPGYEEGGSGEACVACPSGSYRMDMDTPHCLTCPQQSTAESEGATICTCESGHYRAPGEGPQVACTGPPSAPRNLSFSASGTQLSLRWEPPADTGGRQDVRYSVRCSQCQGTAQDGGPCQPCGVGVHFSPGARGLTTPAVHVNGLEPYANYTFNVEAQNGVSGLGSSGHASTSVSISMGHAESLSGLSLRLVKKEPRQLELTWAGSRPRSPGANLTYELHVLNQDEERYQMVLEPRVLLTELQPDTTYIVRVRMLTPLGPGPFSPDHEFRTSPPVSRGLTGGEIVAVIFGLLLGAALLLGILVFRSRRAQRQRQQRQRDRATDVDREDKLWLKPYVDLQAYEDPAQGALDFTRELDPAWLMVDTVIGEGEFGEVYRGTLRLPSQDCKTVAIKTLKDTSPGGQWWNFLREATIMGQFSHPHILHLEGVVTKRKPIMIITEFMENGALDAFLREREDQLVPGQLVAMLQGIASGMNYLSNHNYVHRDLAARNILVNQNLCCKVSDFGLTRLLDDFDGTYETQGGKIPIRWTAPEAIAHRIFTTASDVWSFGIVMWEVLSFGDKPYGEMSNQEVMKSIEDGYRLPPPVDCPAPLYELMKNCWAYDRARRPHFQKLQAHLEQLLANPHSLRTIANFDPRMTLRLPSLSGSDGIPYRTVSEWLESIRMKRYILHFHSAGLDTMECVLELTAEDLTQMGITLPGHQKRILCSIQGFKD
# Chain of human Dual Specificity Protein Phosphatase 3 (DUSP3), DUSP3 (gene 1845) (P51452 whole entry, looked up): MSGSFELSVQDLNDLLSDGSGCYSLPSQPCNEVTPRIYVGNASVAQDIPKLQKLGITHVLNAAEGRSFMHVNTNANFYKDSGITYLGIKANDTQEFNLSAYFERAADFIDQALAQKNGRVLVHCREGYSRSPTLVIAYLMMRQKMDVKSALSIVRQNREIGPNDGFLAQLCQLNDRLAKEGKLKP
# Chain of Glycogen synthase kinase-3 beta (Homo sapiens) (P49841 whole entry, looked up): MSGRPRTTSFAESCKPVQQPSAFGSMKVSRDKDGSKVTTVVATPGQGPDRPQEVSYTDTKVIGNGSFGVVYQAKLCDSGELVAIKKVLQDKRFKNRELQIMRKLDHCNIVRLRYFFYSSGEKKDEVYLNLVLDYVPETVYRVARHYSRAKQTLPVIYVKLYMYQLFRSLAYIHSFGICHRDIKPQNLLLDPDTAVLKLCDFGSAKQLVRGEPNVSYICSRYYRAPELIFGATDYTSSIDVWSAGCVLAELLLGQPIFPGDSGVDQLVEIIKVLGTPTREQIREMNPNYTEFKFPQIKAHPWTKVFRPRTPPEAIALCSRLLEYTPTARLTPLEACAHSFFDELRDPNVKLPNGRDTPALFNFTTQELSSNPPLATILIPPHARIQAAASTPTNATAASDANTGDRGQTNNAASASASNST
# Chain of human Colony Stimulating Factor 1 Receptor (CSF1R), CSF1R (gene 1436) (P07333 whole entry, looked up): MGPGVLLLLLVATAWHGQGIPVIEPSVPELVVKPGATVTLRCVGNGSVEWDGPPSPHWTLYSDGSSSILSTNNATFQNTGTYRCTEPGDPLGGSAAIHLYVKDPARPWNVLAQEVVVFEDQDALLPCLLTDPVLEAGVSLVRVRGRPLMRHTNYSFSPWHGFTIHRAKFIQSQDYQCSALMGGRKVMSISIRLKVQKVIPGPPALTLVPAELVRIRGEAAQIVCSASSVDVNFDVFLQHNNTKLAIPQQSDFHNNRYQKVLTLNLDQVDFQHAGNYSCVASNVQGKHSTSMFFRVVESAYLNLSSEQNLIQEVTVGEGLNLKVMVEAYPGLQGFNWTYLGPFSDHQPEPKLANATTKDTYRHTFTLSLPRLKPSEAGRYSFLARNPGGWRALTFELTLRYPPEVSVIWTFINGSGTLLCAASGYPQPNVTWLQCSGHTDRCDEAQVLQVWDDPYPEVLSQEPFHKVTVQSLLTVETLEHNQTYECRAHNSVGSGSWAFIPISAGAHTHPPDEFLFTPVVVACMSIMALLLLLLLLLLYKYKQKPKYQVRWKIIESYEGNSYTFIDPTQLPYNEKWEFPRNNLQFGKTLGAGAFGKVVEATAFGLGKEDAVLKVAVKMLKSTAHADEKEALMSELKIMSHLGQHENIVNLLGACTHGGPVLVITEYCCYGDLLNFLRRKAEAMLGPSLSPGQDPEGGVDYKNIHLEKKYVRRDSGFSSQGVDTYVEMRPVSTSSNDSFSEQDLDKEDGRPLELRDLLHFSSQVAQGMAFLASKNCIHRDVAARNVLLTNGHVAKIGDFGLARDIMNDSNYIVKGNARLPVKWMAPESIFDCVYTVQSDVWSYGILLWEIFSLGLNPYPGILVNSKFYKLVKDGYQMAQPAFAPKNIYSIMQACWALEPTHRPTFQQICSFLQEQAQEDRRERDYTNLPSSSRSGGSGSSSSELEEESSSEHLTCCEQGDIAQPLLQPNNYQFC
# Chain of Histone deacetylase 3 (Homo sapiens) (O15379 whole entry, looked up): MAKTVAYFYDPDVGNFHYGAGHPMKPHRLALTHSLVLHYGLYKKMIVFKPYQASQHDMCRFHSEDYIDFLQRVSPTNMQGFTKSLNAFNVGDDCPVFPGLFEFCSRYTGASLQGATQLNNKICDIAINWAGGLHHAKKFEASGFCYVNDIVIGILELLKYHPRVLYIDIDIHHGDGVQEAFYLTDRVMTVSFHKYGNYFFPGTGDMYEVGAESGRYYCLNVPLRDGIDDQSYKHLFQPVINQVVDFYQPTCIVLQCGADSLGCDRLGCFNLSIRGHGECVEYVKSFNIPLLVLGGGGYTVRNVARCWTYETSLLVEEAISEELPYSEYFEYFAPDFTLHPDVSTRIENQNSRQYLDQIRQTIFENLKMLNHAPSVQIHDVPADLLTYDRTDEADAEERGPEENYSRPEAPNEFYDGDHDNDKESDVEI
smiles,measurement,setting,value
CCCCCCCCOC(=O)c1ccc(C(=O)OCCCCCCCC)c(C(=O)OCCCCCCCC)c1,AC50,[1],37.9 µM (active)
same,outcome,[2],inactive
CCCCCCCCn1sccc1=O,AC50,[3],26 µM (active)
same,outcome,[4],inactive
COc1cc(C=O)cc2c1[C@H](COC(N)=O)[C@]1(OC(C)=O)ON2C[C@H]2[C@@H]1N2C(C)=O,outcome,[5],inactive
same,AC50,[1],5.75 µM (active)
same,outcome,[4],inactive
same,AC50,[6],0.00608 µM (active)
same,outcome,[7],inactive
C[C@]12C=CC3=C4CCC(=O)C=C4CC[C@H]3[C@@H]1CC[C@@H]2O,outcome,[5],inactive
same,outcome,[7],inactive
Nc1ccc(Cl)cc1N,AC50,[3],6.31 µM (active)
same,outcome,[1],inactive
same,outcome,[8],inactive
same,outcome,[9],inactive
same,outcome,[10],inactive
CN(C)[C@@H]1C(=O)C(C(N)=O)=C(O)[C@@]2(O)C(=O)C3=C(O)c4c(O)cccc4[C@@](C)(O)[C@H]3C[C@@H]12,AC50,[3],7.39 µM (active)
same,AC50,[1],18.5 µM (active)
same,outcome,[8],inactive
same,AC50,[11],25 µM (active)
CC(C)(C)C(O)(CCc1ccc(Cl)cc1)Cn1cncn1 (stereo not drawn),outcome,[12],inactive
same,AC50,[8],22.7 µM (active)
CCCCCOC(=O)c1ccccc1C(=O)OCCCCC,outcome,[1],inactive
CCCCC(CC)COC(=O)c1ccc(C(=O)OCC(CC)CCCC)c(C(=O)OCC(CC)CCCC)c1 (stereo not drawn),outcome,[12],inactive
same,outcome,[4],inactive
same,outcome,[13],inactive
Oc1ccc2ccc3cccc4ccc1c2c34,AC50,[1],4.52 µM (active)
same,AC50,[13],14.9 µM (active)
Cc1cccc(N)c1N,AC50,[3],25 µM (active)
same,AC50,[8],23.1 µM (active)
same,AC50,[11],27.9 µM (active)
Cc1ccc(N=C=O)cc1N=C=O,AC50,[3],12.6 µM (active)
same,AC50,[1],8.38 µM (active)
OCCCBr,outcome,[4],inactive
O=C(Oc1ccc(Br)cc1)N1CCN2CCC1CC2,outcome,[13],inactive
C=CCc1ccc2c(c1)OCO2,outcome,[13],inactive
c1ccc2c(c1)-c1cccc3cccc-2c13,outcome,[14],inactive
same,outcome,[15],inactive
CNC(=O)Oc1cccc2c1OC(C)(C)C2,outcome,[14],inactive
Cn1cc(-c2ccccc2)c(=O)c(-c2cccc(C(F)(F)F)c2)c1,outcome,[9],inactive
c1ccc(NNc2ccccc2)cc1,outcome,[16],inactive
same,outcome,[17],inactive
Clc1ccc(Cl)c(Cl)c1,outcome,[17],inactive
